Holding throughout (assay): NCI-60 one-dose screen, 48 h (100 = growth as untreated, 0 = no growth, -100 = all killed)
For one test, the system named is HCT-15 colon. Particulars: 10 µM unless noted.
A further test deals with HT29 colon. Particulars: 10 µM unless noted.
A further test deals with SNB-19 CNS. Particulars: 10 µM unless noted.
The next test relates to U251 CNS. Particulars: 10 µM unless noted.
A further test has as its system PC-3 prostate. Particulars: 10 µM unless noted.
In the next test the test system is SK-MEL-5 melanoma. Particulars: 10 µM unless noted.
In a further test the test system is UACC-62 melanoma. Particulars: 10 µM unless noted.
The next test has as its system LOX IMVI melanoma. Particulars: 10 µM unless noted.
For another test, the system named is SK-MEL-28 melanoma. Particulars: 10 µM unless noted.
The test system of another test is SK-MEL-2 melanoma. Particulars: 10 µM unless noted.
Another test relates to EKVX NSCLC. Particulars: 10 µM.
For another test, the system named is SN12C renal. Particulars: 10 µM unless noted.
In a further test the test system is UO-31 renal. Particulars: 10 µM unless noted.
The test system of another test is TK-10 renal. Particulars: 10 µM unless noted.
A further test deals with ACHN renal. Particulars: 10 µM unless noted.
The subject of another test is CAKI-1 renal. Particulars: 10 µM unless noted.
Another test deals with A498 renal. Particulars: 10 µM unless noted.
The subject of a further test is CCRF-CEM leukemia. Particulars: 10 µM.
The next test concerns MOLT-4 leukemia. Particulars: 10 µM unless noted.
For another test, the system named is SNB-75 CNS. Particulars: 10 µM unless noted.

This is part of a sample that, as a whole, favours compounds with a hit. Of some 83,000 tested, about 20% had one in any assay.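 Step 1: grow cells in 96-well plates. Step 2: add test compound at a single concentration. Step 3: incubate 48 h. Step 4: record percent growth.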 Unmarked numbers belong to inactive results. Calls of active or inactive are those of the source. How the source made its calls: active means growth percent below 10; inactive means the rest.

For `CCN(CC)c1ccc2nc3ccc(N=Nc4ccc(O)cc4)cc3[n+](-c3ccccc3)c2c1`, the growth with HCT-15 colon is 65.6%; in the test with HT29 colon, 28.9%; in the test on SNB-19 CNS, 73.3%; in the test on U251 CNS, 44.1%; with PC-3 prostate, 48.3%; in the test with SK-MEL-5 melanoma, 46.3%. Also, the growth is 59.3% in the test on UACC-62 melanoma; 36.5% in the test on LOX IMVI melanoma; 52.2% in the test with SK-MEL-28 melanoma; 76.8% with SK-MEL-2 melanoma; 77.6% in the test with EKVX NSCLC; 75.5% in the test on SN12C renal. The growth in the test with UO-31 renal was 48.5%; in the test on TK-10 renal, 66.6%; in the test on ACHN renal, 60.2%; in the test on CAKI-1 renal, 90.5%; with A498 renal, 75%; in the test on CCRF-CEM leukemia, 12.8%. The growth in the test on MOLT-4 leukemia was 18.1%.

`OCCN1CCN(CC/C=C2/c3ccccc3Sc3ccc(C(F)(F)F)cc32)CC1`: the growth in the test on HCT-15 colon was 71.1%; in the test with HT29 colon, 15.8%; in the test with SNB-75 CNS, 56.5%; in the test with U251 CNS, 41%; with SK-MEL-5 melanoma, 56.5%; in the test on UACC-62 melanoma it was 14.4%. In addition, the growth was 65.5% in the test with LOX IMVI melanoma; 68% in the test with SK-MEL-28 melanoma; 79.8% in the test with SK-MEL-2 melanoma; 72.6% with SN12C renal; 40.1% in the test with UO-31 renal; 79% in the test with ACHN renal. Further, the growth was 74.9% with CAKI-1 renal, 79.2% in the test on A498 renal and 41.3% with MOLT-4 leukemia.

Regarding `CCC(C)(C)c1ccc(OCCCCCCN2CCN(c3ccc(C)c(Cl)c3)CC2)cc1`, the growth is 64.8% in the test with HCT-15 colon; 82.8% in the test on HT29 colon; 103% with SNB-19 CNS; 104% with U251 CNS; 78.1% in the test with PC-3 prostate; 78.1% in the test with SK-MEL-5 melanoma. Further, the growth was 79.2% in the test with UACC-62 melanoma; 81.8% in the test with LOX IMVI melanoma; 96.5% with SK-MEL-28 melanoma; 104% in the test with SK-MEL-2 melanoma; 83% in the test with EKVX NSCLC; 92.3% in the test on SN12C renal. The growth in the test with UO-31 renal is 64.5%; in the test with TK-10 renal, 110%; in the test on ACHN renal it was 91.3%; with CAKI-1 renal it was 77.7%; with CCRF-CEM leukemia it was -43.1% (active); with MOLT-4 leukemia, 98.3%.

Consider `CN1C(=O)C(=Cc2coc3ccc(Br)cc3c2=O)C(=O)N(C)C1=O`, for which the growth is 105% in the test with HCT-15 colon; 108% in the test with HT29 colon; 105% in the test with SNB-19 CNS; 104% with U251 CNS; 89.3% in the test on PC-3 prostate; 93.8% in the test with SK-MEL-5 melanoma. The growth in the test on UACC-62 melanoma is 83.4%; with LOX IMVI melanoma it was 101%; in the test on SK-MEL-28 melanoma it was 103%; with SK-MEL-2 melanoma, 111%; with EKVX NSCLC, 109%; in the test with SN12C renal, 90.3%. Further, the growth in the test on UO-31 renal was 77.3%; in the test on TK-10 renal, 108%; with ACHN renal, 96.8%; in the test on CAKI-1 renal, 101%; in the test on CCRF-CEM leukemia it was 116%; in the test on MOLT-4 leukemia, 126%.

For `C=C1CCC2C3(C)COC(c4ccccc4)OC3CCC2(C)C1C/C=C1/C(=O)OCC1O` (configuration not stated), the growth in the test with HCT-15 colon was 61.9%; in the test with HT29 colon it was 54.1%; in the test on SNB-75 CNS, 35.9%; in the test on U251 CNS, 64.9%; in the test with UACC-62 melanoma, 67.4%; in the test with LOX IMVI melanoma, 72.6%. Further, the growth was 66.7% in the test on SK-MEL-2 melanoma; 104% in the test with EKVX NSCLC; 66.7% in the test on SN12C renal; 42.9% in the test with UO-31 renal; 105% in the test with TK-10 renal; 86.7% with ACHN renal. The growth in the test with CAKI-1 renal is 133%.

In the case of `O=C(Nc1cccc(Cn2c(=O)[nH]c3ccc(Oc4ncccn4)cc3c2=O)c1)c1cc(Cl)cc(Cl)c1`, the growth was 77.3% with HCT-15 colon; 47.4% with HT29 colon; 69.4% with SNB-19 CNS; 51.1% with U251 CNS; 64.5% in the test on PC-3 prostate; 56.8% with SK-MEL-5 melanoma. Also, the growth in the test with UACC-62 melanoma is 66.6%; with LOX IMVI melanoma, 86.3%; in the test with SK-MEL-28 melanoma, 60.7%; in the test on SK-MEL-2 melanoma, 55.1%; with EKVX NSCLC, 72.3%; in the test on SN12C renal, 59.4%. The growth was 65.6% in the test on UO-31 renal; 71.5% in the test on TK-10 renal; 19.8% in the test on ACHN renal; 91% with CAKI-1 renal; 85.3% in the test with A498 renal; 77.9% with CCRF-CEM leukemia. Further, the growth in the test with MOLT-4 leukemia was 63.8%.

`CCCCCCCCCCCCCCCCCC1=NCCN1CS(=O)(=O)O`: the growth in the test on HCT-15 colon is 41%; in the test on HT29 colon it was 2.18% (active); with SNB-19 CNS it was 80.4%; in the test with U251 CNS it was 64.5%; with PC-3 prostate, 39%; in the test on SK-MEL-5 melanoma, 87.3%. The growth was 88.9% in the test on UACC-62 melanoma; -2.88% (active) in the test on LOX IMVI melanoma; 103% in the test with SK-MEL-28 melanoma; 69.9% in the test on SK-MEL-2 melanoma; 80.1% in the test on EKVX NSCLC; 53.2% in the test on SN12C renal. For the same compound, the growth with UO-31 renal is 16.6%; in the test with TK-10 renal, 89.4%; in the test on ACHN renal, 47.7%; with CAKI-1 renal, 17.3%; in the test on A498 renal, 87.2%; in the test with CCRF-CEM leukemia, -5.55% (active). Further, the growth in the test with MOLT-4 leukemia is 12.3%.

As to `C[n+]1c2ccccc2c(Nc2ccc(NS(=O)(=O)CCCCN=C(N)N)cc2)c2ccc(N)cc21`, the growth in the test with HCT-15 colon is 79.2%; with HT29 colon, 34%; with SNB-75 CNS it was 37.7%; with U251 CNS, 30%; in the test on PC-3 prostate, 48.3%; in the test with SK-MEL-5 melanoma, 34.2%. The growth in the test with UACC-62 melanoma is 50%; with LOX IMVI melanoma it was 33.5%; in the test with SK-MEL-28 melanoma, 72.7%; in the test on SK-MEL-2 melanoma it was 86.2%; in the test on SN12C renal, 17.8%; in the test on UO-31 renal it was 50.2%. For the same compound, the growth in the test with ACHN renal is 24.1%; with CAKI-1 renal, 43.2%; in the test on A498 renal it was 50.8%; with MOLT-4 leukemia, -13% (active).

Values taken from PubChem BioAssay (NCI).
